In PubChem BioAssay (NCATS) one finds Potency data, which are given here for 16 compounds.

Molecules are shown by their SMILES. Results filed as inconclusive are left out. Entries that show only a call come without a potency. Activity calls are given as the source filed them. Calls follow the shape of the dose curve; as a rule, active = well fitted inhibition curve with a large enough effect; inconclusive = small, poorly fitted or top-dose-only effect; inactive = flat fitted curve, though single readings scatter.

This test has as its system Zika virus NS2B-NS3 protease. Briefly: Primary screen GU AMC qHTS for Zika virus inhibitors (AID 1347154). Also: nearly all actives have a fitted effect of over 70% in size. Particulars: Zika NS2B-NS3 unlinked protease, AMC fluorogenic substrate; series mostly up to 54.1 µM. The procedure, abridged:
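Unlinked Zika NS2B hydrophilic domain/NS3 protease domain noncovalent complex (25 nM final) in 10 mM Tris-HCl pH 8.0, 0.01% Tween 20, with AMC peptide substrate. Fluorescence (ex 340, em 450 nm) change over 15 min, room temperature; percent inhibition fitted to 4-parameter Hill equation.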
(In general: qHTS replaces the single test concentration by a dilution series.)
Turning to `NS(=O)(=O)c1cc(-c2nn[nH]n2)c(NCc2cccs2)cc1Cl`, the Potency entry is “inactive”. The same measure for `Cc1cc(NC(=O)C2=C(O)c3ccccc3S(=O)(=O)N2C)no1`: “inactive”; for `Cc1c(Cn2ccnc2)c2ccccc2n1CCC(=O)O`: “inactive”. On to `CC(=O)N[C@@H](CC(C)C)C(=O)O`, for which the Potency entry is “inactive”. Turning to `NCC1CCC(C(=O)Oc2ccc(CCC(=O)O)cc2)CC1` (stereo unspecified), the Potency result is “inactive”.

As for `Cc1ccc(S(=O)(=O)NC(=O)NC2CCCCCCC2)cc1`, the Potency result is “inactive”. The entry for `Cc1ccsc1C(=CCCN1CCC[C@@H](C(=O)O)C1)c1sccc1C` is “inactive”. The entry for `Cc1ccccc1N=Nc1ccc(N=Nc2c(O)ccc3ccccc23)c(C)c1` is “inactive”; for `NNC(=O)CP(=O)(c1ccccc1)c1ccccc1` it is “inactive”.

On to `COc1ccc(O)cc1`, for which the Potency entry is “inactive”.

With `O=C(O)C(S)C(S)C(=O)O` (stereo unspecified), the Potency result is “inactive”. On to `CC(=O)NS(=O)(=O)c1ccc(N)cc1`, for which the Potency result was “inactive”. As for `CCCCCOC(=O)Nc1nc(=O)n([C@@H]2O[C@H](C)[C@@H](O)[C@H]2O)cc1F`, the Potency result is “inactive”. The same measure for `Cc1c(C)c2c(c(C)c1OC(=O)c1cccnc1)CC[C@@](C)(CCC[C@H](C)CCC[C@H](C)CCCC(C)C)O2`: “inactive”. The entry for `Nc1ncnc2c1ncn2[C@@H]1O[C@H](COP(=O)(O)O)[C@@H](O)[C@H]1O` is “inactive”; for `CCc1nnc(NS(=O)(=O)c2ccc(N)cc2)s1` it is “inactive”.
